Test results taken from PubChem BioAssay AID1159580 (chemical genetic matrix, 2015).
Several values for one entry are separate records, joined by “and”; a condition that tells them apart may be missing. Identical values can stand only once. The campaign covered roughly 5,500 compounds. About 2,000 (36%) were called active. Inconclusive results (about 18%) are left out. Rule as the data show it: active = normalized growth mostly below about 0.91 (no sharp cut-off); inconclusive = no clear call, values can overlap the other calls; inactive = mostly above about 0.92. Some of the results follow.

Experiment: chemical genetic growth profiling, strain panel (AID 1159580);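 also: tested at 20 µM; growth read once vehicle control cultures reached saturation at 30 °C; 1 = growth at the plate median or of vehicle wells; lower values mean less growth of the strain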
Settings: S. cerevisiae deletion strains, growth OD

Measured: normalized growth

NC[C@@H]1O[C@H](O[C@@H]2[C@@H](CO)OC(O[C@@H]3[C@@H](O)[C@H](N)C[C@H](N)[C@H]3OC3O[C@H](CN)[C@@H](O)[C@H](O)[C@H]3N)[C@@H]2O)[C@H](N)[C@@H](O)[C@@H]1O (some centres not stated)
inactive: locus YAL013W, strain DEP1, active compounds read low 1 | locus YAL021C, strain ccr4, active compounds read low 1.01 | locus YAL026C, strain drs2, active compounds read low 1.02 | locus YAL030W, strain snc1, active compounds read low 1.02 | locus YBL061C, strain skt5, active compounds read low 1.03 | locus YBR009C, strain hhf1, active compounds read low 1.03 | locus YBR021W, strain FUR4, active compounds read low 0.966 | locus YBR023C, strain chs3, active compounds read low 1.06 | locus YBR171W, strain sec66, active compounds read low 1.04 | locus YBR229C, strain ROT2, active compounds read low 1 | locus YBR231C, strain swc5, active compounds read low 1.01 | locus YBR279W, strain paf1, active compounds read low 1.01 | locus YCL011C, strain gbp2, active compounds read low 1.03 | locus YCL016C, strain dcc1, active compounds read low 1.05 | locus YCL029C, strain bik1, active compounds read low 1.02 | locus YCL061C, strain MRC1, active compounds read low 1.01 | locus YCL069W, strain vba3, active compounds read low 1.02 | locus YCR088W, strain abp1, active compounds read low 1.02 | locus YDL005C, strain med2, active compounds read low 1.01 | locus YDL035C, strain GPR1, active compounds read low 1.01 | locus YDL040C, strain nat1, active compounds read low 1.02 | locus YDL074C, strain BRE1, active compounds read low 1.01 | locus YDL101C, strain DUN1, active compounds read low 1.01 | locus YDL134C, strain PPH21, active compounds read low 1 | locus YDL185W, strain tfp1, active compounds read low 1.01 | locus YDL192W, strain arf1, active compounds read low 1.02 | locus YDR001C, strain nth1, active compounds read low 1.02 | locus YDR069C, strain doa4, active compounds read low 1.03 | locus YDR101C, strain arx1, active compounds read low 1 | locus YDR137W, strain rgp1, active compounds read low 1.06 | locus YDR150W, strain NUM1, active compounds read low 1.01 | locus YDR159W, strain sac3, active compounds read low 0.997 | locus YDR162C, strain NBP2, active compounds read low 1.01 | locus YDR195W, strain ref2 1.01 | locus YDR297W, strain sur2, active compounds read low 1.02 | locus YDR318W, strain mcm21, active compounds read low 1.01 | locus YDR334W, strain swr1, active compounds read low 1.02 | locus YDR335W, strain msn5, active compounds read low 1.02 | locus YDR388W, active compounds read low 1.01 | locus YDR392W, strain spt3, active compounds read low 0.944 | locus YDR502C, strain sam2, active compounds read low 1.03 | locus YEL003W, strain gim4, active compounds read low 1.02 | locus YEL037C, strain rad23, active compounds read low 1.03 | locus YEL061C, strain CIN8 (second series), active compounds read low 1.03 | locus YEL061C, strain CIN8, active compounds read low 1.01 | locus YER015W, strain faa2, active compounds read low 1.03 | locus YER016W, strain bim1, active compounds read low 1.02 | locus YER110C, active compounds read low 1.01 | locus YER111C, strain swi4, active compounds read low 1.02 | locus YER155C, strain BEM2 (second series), active compounds read low 0.973 | locus YER155C, strain BEM2, active compounds read low 1.01 | locus YER167W, strain BCK2, active compounds read low 1.02 | locus YFR010W, strain ubp6, active compounds read low 1.03 | locus YGL078C, strain dbp3, active compounds read low 1.01 | locus YGL086W, strain mad1, active compounds read low 1 | locus YGL167C, strain pmr1, active compounds read low 1.03 | locus YGL173C, strain kem1, active compounds read low 1.03 | locus YGL227W, strain vid30, active compounds read low 1.03 | locus YGL240W, strain doc1, active compounds read low 1 | locus YGL248W, strain PDE1, active compounds read low 1.01 | locus YGL253W, strain hxk2, active compounds read low 1.03 | locus YGR078C, strain PAC10, active compounds read low 1.02 | locus YGR135W, strain pre9, active compounds read low 1.07 | locus YGR229C, strain SMI1, active compounds read low 1 | locus YGR252W, strain gcn5, active compounds read low 0.957 | locus YHR013C, strain ard1, active compounds read low 1.05 | locus YHR027C, strain rpn1, active compounds read low 1.03 | locus YHR030C, strain SLT2, active compounds read low 1.02 and 0.985 | locus YHR079C, strain IRE1 (second series), active compounds read low 1.02 | locus YHR079C, strain IRE1, active compounds read low 0.983 | locus YHR094C, strain hxt1, active compounds read low 1.01 | locus YHR129C, strain ARP1, active compounds read low 1 | locus YHR142W, strain chs7, active compounds read low 1.05 | locus YHR200W, strain rpn10, active compounds read low 1.03 | locus YIL066C, strain RNR3, active compounds read low 1.03 | locus YIL073C, strain SPO22, active compounds read low 1.07 | locus YIL125W, strain kgd1, active compounds read low 1.02 | locus YIR030C, strain dcg1, active compounds read low 1.01 | locus YJL092W, strain hpr5, active compounds read low 1.03 | locus YJL095W, strain BCK1 (second series), active compounds read low 1.03 | locus YJL095W, strain BCK1, active compounds read low 1.02 and 0.991 | locus YJL115W, strain asf1, active compounds read low 1.03 | locus YJL129C, strain trk1, active compounds read low 1.06 | locus YJL134W, strain LCB3, active compounds read low 0.993 | locus YJL154C, strain vps35, active compounds read low 1.02 | locus YJL164C, strain tpk1, active compounds read low 1.01 | locus YJL166W, strain qcr8, active compounds read low 1.04 | locus YJL168C, strain set2, active compounds read low 1.01 | locus YJL187C, strain SWE1 (second series), active compounds read low 1.01 | locus YJL187C, strain SWE1, active compounds read low 1.01 | locus YJR043C, strain POL32, active compounds read low 1.01 | locus YJR066W, strain TOR1, active compounds read low 0.929
